Assay outcomes (PubChem BioAssay)
An excerpt weighted towards active compounds, which were near 2.4% of everything screened.
D2 ag-1 – HTS Assay for Allosteric Agonists of the Human D2 Dopamine Receptor: Primary Screen for Agonists | D(2) dopamine receptor (Homo sapiens), P14416 | HEK293 T-REx D2 cells, calcium flux agonist mode | activation, % at 2 µM | hit rate 0.53% among 340,000 | AID 485358, 2010;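 active means activation over 3 SD above normal in the single-dose calcium agonist read, cut at about 30% in these data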; further: 0% is about no effect
Target sequence (P14416 whole entry, looked up): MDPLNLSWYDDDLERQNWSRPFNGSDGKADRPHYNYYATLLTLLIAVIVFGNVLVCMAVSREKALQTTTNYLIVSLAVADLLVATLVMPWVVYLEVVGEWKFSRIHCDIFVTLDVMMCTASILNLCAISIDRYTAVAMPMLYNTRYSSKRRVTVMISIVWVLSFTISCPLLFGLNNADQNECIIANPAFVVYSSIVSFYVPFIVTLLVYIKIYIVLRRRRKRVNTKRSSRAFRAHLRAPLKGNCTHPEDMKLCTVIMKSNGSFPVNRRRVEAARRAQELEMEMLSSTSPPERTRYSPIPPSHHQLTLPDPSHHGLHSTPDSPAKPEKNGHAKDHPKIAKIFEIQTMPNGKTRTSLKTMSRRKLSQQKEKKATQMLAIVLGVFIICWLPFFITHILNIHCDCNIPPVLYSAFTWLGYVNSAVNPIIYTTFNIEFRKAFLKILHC
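Agonism scored from kinetic calcium signal (1 read/sec, 180 s) following compound pin transfer, after a 10 s baseline. Cells: HEK293 Trex line expressing inducible D2 receptor coupled to calcium, dye-loaded after overnight culture at 30 C.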
D2 PAM-1 – Beta-Arrestin HTS for Positive Allosteric Modulators of the Human D2 Dopamine Receptor: Potentiators | D(2) dopamine receptor (Homo sapiens), P14416 | AID 624464, 2012 | hit rate 0.23% among 360,000 | DiscoveRx D2 beta-arrestin cells, luminescence, 90 min; 100% = 57 uM dopamine signal | potentiation, % (concentration not given with the values); in the data active means potentiation above about 50%; inconclusive means mostly about 30% to 49%
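PathHunter D2 cells, attached overnight at 37 deg C, received compound in DMSO plus dopamine at EC20 (50 nM final) for 90 min at 37 deg C. Beta-arrestin recruitment was read as luminescence after 1 h with detection reagent at ambient temperature.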
D2 ag-2 – Beta-Arrestin HTS for Positive Allosteric Modulators of the Human D2 Dopamine Receptor: Agonists. D(2) dopamine receptor (Homo sapiens), P14416. DiscoveRx PathHunter D2 beta-arrestin, luminescence, 90 min; 100% = 57 uM dopamine signal. hit rate 0.084% among 360,000. activation, % (concentration not given with the values). AID 624465, 2012; in the data active means activation above about 40%; inconclusive means between about 15% and that limit
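Agonist mode: compounds alone added to overnight-plated D2 PathHunter cells for 90 min at 37 C, with 57 uM final dopamine (EC100) defining full response. Beta-arrestin recruitment detected by chemiluminescent reagent, read after 1 h at ambient temperature.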
D2 antagonist – HTS Assay for Allosteric Antagonists of the Human D2 Dopamine Receptor: Primary Screen for Antagonists; HEK293 TREx D2 cells, calcium flux, dopamine EC80; inhibition, % at 10 µM; hit rate 2% among 340,000; in the data active means inhibition above about 30%; inactive means below that, where a call was filed; further: 0% is about no effect
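Antagonism is scored as inhibition of an EC80 dopamine-evoked calcium signal in a force-coupled, tetracycline-inducible HEK293 T-REx D2 line, with compound present 180 s before agonist.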
D2 PAM-2 – HTS Assay for Positive Allosteric Modulators of the Human D2 Dopamine Receptor: Primary Screen for Potentiators. hit rate 0.34% among 340,000. potentiation, % at 10 µM. HEK293 T-REx D2, calcium flux, EC20 dopamine potentiation. D(2) dopamine receptor (Homo sapiens), P14416. AID 485347, 2010;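 active means potentiation over 3 SD above the plate norm, cut at about 30% in these data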; further: 0% is about no effect
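Calcium flux readout, no-wash dye, 1 read/s. Inducible HEK293 Trex D2 line, overnight 30 C. Compound alone 180 s (agonist flags), then EC20 dopamine, another 180 s to score potentiation.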
D3 ag – qHTS of D3 Dopamine Receptor Agonist: D3 Dopamine Receptor B-arrestin Agonist Confirmatory Assay; hit rate 4% among 2,300; shares compounds with D2 ag-1; AID 720506, 2013; Potency, µM (highest dose often 76.9 µM), for the others: at the top dose activation, actives largely listed as activators; DiscoveRx D3 beta-arrestin cells, luminescence, 90 min;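 further: potency means the concentration at half of the fitted maximal effect; 100% = dopamine control response; nearly all actives have a fitted effect of over 70% in size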
D2 ag-3 – qHTS of D3 Dopamine Receptor Agonist: D2 Dopamine Receptor B-arrestin Agonist Counterscreen; shares compounds with D2 ag-1; DiscoveRx PathHunter D2 beta-arrestin, luminescence, 90 min; response scale: percent relative to full dopamine signal; Potency, µM (titrated, usually from 76.9 µM), without a hit: at the top dose activation, actives largely listed as activators; hit rate 5.9% among 2,300; AID 720507, 2013; further: potency means the concentration at half of the fitted maximal effect; % of control where 0% means no effect; nearly all actives have a fitted effect of over 70% in size
Numbers without * were called inactive; ? = inconclusive; · = no result given. Unless noted, the call rests on the fitted dose curve; in most records, active means well fitted activation curve with a large enough effect; inconclusive means small, poorly fitted or top-dose-only effect; inactive means flat fitted curve, though single readings scatter.

SMILES | D2 ag-1 | D2 PAM-1 | D2 ag-2 | D2 antagonist | D2 PAM-2 | D3 ag | D2 ag-3
O=S(=O)(NCc1ccccc1)c1ccc(S(=O)(=O)N2CCCCC2)cc1 | 0 | 0 | -2 | 5 | -4 | · | ·
COc1ccccc1CN(Cc1ccco1)c1cnc(S(C)(=O)=O)nc1C(=O)Nc1cc(C)ccc1C | 3 | · | · | · | 13 | · | ·
CCOc1cc(CNCc2ccccc2)ccc1OCc1ccc(Cl)cc1 | · | -11 | -9 | · | · | · | ·
Cc1[nH]nc2nc(SCC(=O)NCCC3=CCCCC3)n(-c3ccc(Br)cc3)c(=N)c12 | 41* | -1 | 7 | -16 | -24 | 9% | 0%
Cc1ccc2c(c1)[nH]c1c(N3CCN(Cc4ccccc4)CC3)ncnc12 | 1 | -32 | 2 | -28 | 16 | · | ·
O=C(O)CNC(=O)c1ccccc1Br | 4 | -1 | 1 | 40* | 6 | -7% | -1%
CCN(c1ccccc1)S(=O)(=O)c1ccc(NC(=O)c2nc(SC)ncc2Cl)cc1 | 0 | · | · | · | · | · | ·
CCc1nnc(SC(CC)C(=O)Nc2cccc(OC)c2)c2cc3oc(C)cc3n12 (configuration not stated) | -1 | · | · | · | 0 | · | ·
CN1CCN(c2nc(-c3ccccc3Cl)nc3ccccc23)CC1 | -1 | -23 | -9 | -15 | -15 | · | ·
Cc1ccc(S(=O)(=O)Nc2ccc3c(c2)nc(CCN2CCOCC2)n3C)cc1 | -2 | -17 | 2 | 5 | -5 | · | ·
CC(C)C[C@H]1CN=C(Nc2ccccc2)N1CCc1cccc(F)c1 | · | -31 | -2 | · | · | · | ·
Cc1ccc(Cl)cc1-n1ncc2c(Nc3ccc4c(c3)OCCO4)ncnc21 | 0 | · | · | · | 12 | · | ·
CC(C)N(C(=O)Nc1ccc2nsnc2c1)C(C)C | 53* | 5 | 6 | -1 | -1 | ? | 19%
COc1cccc(CN(C)C(=O)c2cccc(S(=O)(=O)N3CCN(Cc4ccccc4)CC3)c2)c1OC | 2 | -12 | -3 | 0 | 0 | 29% | 20%
O=C(c1ccco1)N1CCN(CC(O)COc2ccc3oc4ccccc4c3c2)CC1 (configuration not stated) | 50* | 9 | ? | 40* | -19 | 35µM* | 50µM*
Cc1ccccc1SCC(=O)Nc1cc(S(=O)(=O)N2CCOCC2)ccc1N1CCOCC1 | · | -1 | 4 | · | -10 | · | ·
Cc1ccc([N+](=O)[O-])c(OCCN2CCNCC2)c1 | 68* | -4 | -1 | 71* | -17 | ? | 4%
O=C(c1ccc(Cl)cc1)n1nc(-c2ccco2)nc1NCc1cccs1 | -1 | · | · | · | 8 | · | ·
CCOc1cc(CN2CCN(C(=O)c3ccco3)CC2)ccc1OC | 99* | 63* | ? | 74* | -29 | -3% | 25µM*
O=C(CN1C(=O)C(=O)c2ccccc21)c1ccccc1 | -2 | -5 | -17 | 3 | -4 | · | ·
CCOC(=O)N1CCC(N2CCN(Cc3ccccc3)C(CCO)C2)CC1 (configuration not stated) | 78* | -2 | ? | 76* | -13 | 0% | ?
O=C(COc1ccccc1F)Nc1ccc2nc(SCC(=O)N3CCc4ccccc43)sc2c1 | 2 | · | · | · | 13 | · | ·
